# Results as given in PubChem BioAssay AID1422 (Emory University Molecular Libraries Screening Center, 2008).
# Screen size: about 260,000 compounds; about 1,300 (0.5%) were called active.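 How the source made its calls: active means percent inhibition above 40 after rounding to a whole number; inactive means the rest.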 This excerpt belongs to a sample that is enriched for actives.
# Target: Prostaglandin E2 receptor EP2 subtype (Homo sapiens) (UniProt P43116)
# Assay: blockers of PGE2-driven EP2 cAMP signalling – TR-FRET cAMP, C6 glioma cells, primary screen (AID 1422);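 further: rat C6 glioma host cells with rolipram phosphodiesterase inhibitor present; the protocol text gives 20 µM as final concentration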
# Conditions: C6 glioma cells expressing human EP2, cAMP TR-FRET, at 25 µM, stronger effect = higher value; cells stimulated with saturating PGE2 unless noted
# Prostaglandin E2 receptor EP2 subtype (Homo sapiens), sequence (P43116 whole entry, looked up): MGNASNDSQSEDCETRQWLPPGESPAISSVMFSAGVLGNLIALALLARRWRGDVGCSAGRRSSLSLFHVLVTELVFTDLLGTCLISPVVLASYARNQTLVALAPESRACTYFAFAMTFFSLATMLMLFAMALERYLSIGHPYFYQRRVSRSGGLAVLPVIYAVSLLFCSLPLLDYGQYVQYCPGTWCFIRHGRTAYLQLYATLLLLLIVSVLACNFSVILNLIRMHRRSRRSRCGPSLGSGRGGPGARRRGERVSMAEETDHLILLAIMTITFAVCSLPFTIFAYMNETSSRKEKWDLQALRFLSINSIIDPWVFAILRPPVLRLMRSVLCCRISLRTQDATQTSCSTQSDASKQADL
row,Compound,inhibition
1,COc1cc([C@@H]2c3cc4c(cc3[C@H](OC(C)=O)[C@H]3COC(=O)[C@H]23)OCO4)cc(OC)c1OC,14.4% (inactive)
2,Cc1nc(-c2ccc(F)cc2)c(CC(=O)N(CCN(C)C)C2CCCCC2)s1,2.82% (inactive)
3,O=C1C[C@@H]2OCC=C3CN4CC[C@]56c7ccccc7N1[C@H]5[C@H]2[C@H]3C[C@H]46 (tested in a mixture with another compound),43.4% (active)
4,CCn1cc(C(=O)c2ccco2)c2ccccc21,1.27% (inactive)
5,COc1ccc(C2=NCC(=O)N(Cc3cccnc3)c3sc4c(c32)CCCC4)cc1,7.58% (inactive)
6,CC(=O)O[C@H]1CC[C@@]2(C)C(=CCC3C2CC[C@]2(C)C(=O)CCC32)C1 (stereo not given in full),13.5% [setting not given] (inactive)
7,C=C1C2CC[C@@]3(C)[C@H](c4ccoc4)OC(=O)C[C@]13O[C@H]1CC(=O)C(C)(C)[C@H](C(OC(C)=O)C(=O)OC)[C@@]21C (stereo not given in full),14.4% (inactive)
8,COc1ccccc1CN(CCN(C)C)C(=O)Cc1nn(C)c(=O)c2ccccc12,8.64% (inactive)
9,c1ccc2[nH]c(C3CCNCC3)nc2c1,6.74% (inactive)
10,C=CCc1cc(CN2C3CCC2CC(O)(c2nccn2C)C3)cc(OC)c1O (stereo not given),10.4% (inactive)
11,Cc1ccc(C(C)N2CCNCC2)c(C)c1 (stereo not given),5.45% (inactive)
12,CC(=O)O[C@H]1CC[C@@]2(C)[C@@H](CC[C@H]3[C@H]2CC(=O)[C@]2(C)[C@@H]3C[C@@H](N3CC3)[C@H]2C(C)=O)C1,44% (active)
13,Fc1ccc2c(c1)nnn2C1CCN(Cc2nnnn2C2CCCC2)CC1,8.46% (inactive)
14,COc1cc(CN2C3CCC2CC(O)(c2ccccc2F)C3)ccc1OC(C)C (stereo not given),6.07% (inactive)
15,CC[C@@](O)(C(=O)O)c1cc2n(c(=O)c1CO)Cc1cc3ccccc3nc1-2,47.7% (active)
